TGFb inhibitor – inhibitors of TGF-b signaling; Potency, µM (titrated, usually from 46.1 µM), without a hit: at the top dose activity, negative = inhibition, hits mostly inhibitors; HepG2 CAGA-GFP TGF-b/SMAD3 reporter, GFP fluorescence, 18 h; TGF-beta stimulated, 500 pg/mL final; 1.2% of 410,000 active; further: on the % scale 0 is the no-effect control and ±100 the full control effect; nearly all actives have a fitted effect of over 65% in size
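GFP signal (ex488/em500-530) from TGF-beta-stimulated HEPG2 CAGA-GFP cells, 500 pg/mL final, 18 h at 37 degrees C in DMEM plus 1% FBS, normalized to unstimulated and DMSO-stimulated controls.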
DT40 TDP1 no CPT – qHTS for Inhibitors of human tyrosyl-DNA phosphodiesterase 1 (TDP1): qHTS in cells in absence of CPT. DT40 Tdp1-/- hTDP1 cells, no CPT, ATP luminescence, 48 h. Potency, µM (titrated, usually from 46.2 µM), for inactives: at the highest dose activity change, negative = growth inhibition, actives largely listed as inhibitors. 15% of 420,000 active. AID 686978, 2013; further: on the % scale 0 is the no-effect control and ±100 the full control effect; nearly all actives have a fitted effect of over 55% in size
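Compound effects on proliferation are scored in DT40 Tdp1-/-;hTDP1 cells in the absence of CPT. ATP levels (CellTiter-Glo luminescence) are recorded after a ≥48 hr, 37 °C incubation.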
ATXN viability – cell viability loss in ATXN counter-screen | S2 cells (HEK-293 line with an ATXN2-luciferase reporter) viability, CellTiter-Fluor protease fluorescence, 24 h | Potency, µM (highest dose often 56.7 µM), hits mostly cytotoxic | 0.49% of 400,000 active | AID 651635; further: nearly all actives have a fitted effect of over 40% in size
HepG2 viability – kills HepG2 cells in TGF-b inhibitor counter-screen; Potency, µM (series often up to 46.1 µM), inactives show at the highest dose activity change, negative = cytotoxicity, most hits filed as cytotoxic; HepG2 CAGA-GFP viability, ATP luminescence, 18 h; 0.76% of 410,000 active
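HepG2 CAGA-GFP cells (1000/well, DMEM with 1% FBS) received compound, then TGF-beta at 500 pg/mL final, and were incubated 18 hours at 37 degrees C. Viability was read by CellTiter-Glo luminescence. Media-only wells were set as complete cell-killing and DMSO as no toxicity.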
ATXN2 expr inh – reduces ATXN2 reporter expression in HEK-293 cells. HEK-293 ATXN2-luciferase reporter, luminescence, 24 h. Potency, µM (titrated, usually from 57 µM), inactives show at the highest dose activity change, negative = inhibition, actives largely listed as inhibitors. 0.72% of 360,000 active. AID 1745845; further: on the % scale 0 is the no-effect control and ±100 the full control effect; nearly all actives have a fitted effect of over 55% in size
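ATXN2-luciferase reporter cells (luciferase flanked by upstream and downstream ATXN2 gene portions) were treated 24 h at 37 °C with compounds at up to 57 uM. SteadyGlo luminescence gave expression; GF-AFC fluorescence gave viability.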
DT40 TDP1 CPT – DT40-hTDP1 cell growth loss with CPT; chicken DT40 Tdp1-/-;hTDP1 cells + 20 nM CPT, ATP luminescence, 48 h; Potency, µM (series often up to 46.2 µM), inactives show at the highest dose activity change, negative = growth inhibition, most hits filed as inhibitors; 12% of 420,000 active; AID 686979; further: on the % scale 0 is the no-effect control and ±100 the full control effect; nearly all actives have a fitted effect of over 55% in size
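Cell growth measured by CellTiter-Glo luminescence after a minimum 48 h, 37 C compound exposure with 20 nM CPT in Tdp1-knockout DT40 cells stably expressing hTDP1, seeded 400/well; qHTS titration format.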
* = called active by the depositor; i = inactive; ? = inconclusive; . = no result given; ! = not confirmed by another sample; [ ] = remark or other dose. Most compounds without a hit are left out; they make up all but 17% or so of the library. The call rests on the fitted dose curve; in most records, active means well fitted curve in the direction sought with a large enough effect; inconclusive means small, poorly fitted or top-dose-only effect, or another doubt; inactive means no such curve, though single readings can be large; an effect the other way counts as inactive or inconclusive. Potency means the concentration at half of the fitted maximal effect.

SMILES	TGFb inhibitor	DT40 TDP1 no CPT	ATXN viability	HepG2 viability	ATXN2 expr inh	DT40 TDP1 CPT
CCN(CC)C(=O)c1sc2nc(-c3ccccn3)[nH]c(=O)c2c1C	4%	12µM*	i	10%	16%	23µM*
COc1cccc(-n2cc(C(=O)Nc3ccccc3C(N)=O)c3ccccc3c2=O)c1	-24%	10µM*	.	-19%	.	?
O=C1NC(c2ccccc2)=C(c2ccc3ccccc3n2)C(c2ccccc2)N1 (stereo unspecified)	?	26µM*	i	-34%	-17%	?
CC(=O)Nc1ccc(N2C(=O)c3ccc(S(=O)(=O)c4ccc(C(=O)O)cc4)cc3C2=O)cc1	-16%	-4%	i	-22%	-2%	-5%
COc1ccc(CC(=O)N2CCCC(CNC(=O)c3ccccc3Cl)C2)cc1 (stereo unspecified)	-5%	?	i	-6%	.	-15%
CON=C1C[C@]2(C[C@@H]3C[C@@H](C/C=C(\C)C[C@@H](C)/C=C/C=C4\CO[C@@H]5[C@H](O)C(C)=C[C@@H](C(=O)O3)[C@]45O)O2)O[C@H](/C(C)=C/C(C)C)[C@H]1C	.	21µM*!	16µM*	.	.	4.2µM*!
CC(=O)NCCNc1nc(-c2ccccc2CN(C)C)nc2ccccc12	.	4%	.	.	.	13%
Cc1onc(-c2ccccc2)c1C(=O)N1CCCN2C(=O)c3ccccc3C21 (stereo unspecified)	15%	-4%	i	-1%	-19%	15%
CCCCOc1ccc(C(=O)NCC(=O)NCC(=O)OCC)cc1	-4%	?	i	-5%	8%	16µM*
COc1cc2c(cc1OC)C(C)N(C(=O)Nc1ccc(F)cc1)CC2 (stereo unspecified)	5%	7.3µM*	?	0%	.	13µM*
Clc1ccc(-n2ncc3c(NCc4cccs4)ncnc32)cc1	?	-1%	.	-34%	.	-6%
Cc1sc(NC(=O)C2=COCCO2)nc1-c1ccc(F)cc1	0%	21µM*	i	-6%	27%	16µM*
COc1ccc(N2CCN(C(=O)CN(c3ccc(OC)cc3)S(=O)(=O)c3ccccc3)CC2)cc1	3%	23µM*	i	2%	-2%	13µM*
O=C(CC1SC(N2CCCCC2)=NC1=O)Nc1cccc(C(=O)Nc2ncccc2O)c1 (stereo unspecified)	0%	?	i	4%	30%	?
Cc1cc(OC(=O)Nc2ccccc2)ccc1Cl	-1%	4%	i	0%	.	8%
COc1ccc(-c2cc(C(=O)Nc3cc(S(=O)(=O)N4CCOCC4)ccc3N3CCOCC3)c3ccccc3n2)cc1	-14%	-26%	i	0%	2%	?
CCC(C)NC(=O)Cc1c(C)c2cc3c(cc2oc1=O)OC(C)(C)CC3 (stereo unspecified)	0%	15µM*	?	-18%	-1%	?
CC(C)(C)CC(C)(C)NC(=O)Nc1cccc([N+](=O)[O-])c1	?	16µM*	?	-48%	.	?
Cc1ccn2c(Nc3ccccc3C)c(-c3ccc(N4CCOCC4)cc3)nc2c1	?	?	.	-18%	0%	18µM*
O=C(Nc1ccc(F)cc1F)c1noc2c1CCc1ccccc1-2	9%	-20%	i	-1%	37%	-23%
C(=N\Nc1ncnc2nc[nH]c12)/c1cccs1	?	2%	i	-30%	17%	2%
Cc1cc(C)n(Cc2ccc(NC(=O)c3ccc(COc4ccccc4Br)cc3)cc2)n1	41%	29µM*	?	-13%	?	21µM*
CCc1ccc(NC(=O)CSC2=Nc3ccccc3C3=NC(CCC(=O)NCc4cccs4)C(=O)N23)cc1 (stereo unspecified)	9%	?	.	-20%	.	?
CN(C(=O)Nc1cnc2ccccc2c1)c1ccccc1	-1%	2%	i	5%	18%	5%
COc1ccc(S(=O)(=O)N(CC(=O)N2CCN(c3ccccc3OC)CC2)c2ccccc2)cc1	-11%	12µM*	i	-5%	-15%	21µM*
SMILES	TGFb inhibitor	DT40 TDP1 no CPT	ATXN viability	HepG2 viability	ATXN2 expr inh	DT40 TDP1 CPT
CCNc1nc2c(c(=O)n(C)c(=O)n2C)n1Cc1ccc(F)cc1	?	1µM*	i	-25%	-26%	2.1µM*
Cc1nc2ccccn2c1C(=O)CSc1cccc(Cl)c1	-12%	?	i	-30%	-21%	?
NC(=O)c1ccsc1NC(=O)COC(=O)c1cnccn1	-2%	-11%	i	-42%	-18%	1%
Clc1ccc(-c2cc3ccccc3nc2N2CCCC2)cc1	6%	18µM*	i	-1%	-2%	?
O=C(Nc1c2c(nn1-c1cccc(Cl)c1)CS(=O)(=O)C2)c1ccco1	-9%	14%	i	-14%	-14%	4%
CCc1ccc(NC(=O)N2CCN(C(=O)C3CCCO3)CC2)cc1 (stereo unspecified)	-1%	3%	i	0%	11%	9%
CCc1ccc(-c2nc3cc(NC(=O)c4ccc(F)cc4)ccc3o2)cc1	5%	?	i	1%	10%	-15%
Cc1ccc(/C=N/NC(=O)c2cccs2)cc1[N+](=O)[O-]	?	16µM*	i	2%	75%	12µM*
C=CCN(C(=O)C1CC(=O)N(C2CCCC2)C1)c1nc(-c2ccc(S(C)(=O)=O)cc2)cs1 (stereo unspecified)	0%	15µM*	i	-27%	-19%	15µM*
O=C(C[n+]1cccc2cc(Cl)ccc21)c1ccc(I)cc1	?	11µM*	.	-29%	.	11µM*
CCCOc1cccc(C2c3c(-c4ccccc4O)n[nH]c3C(=O)N2Cc2ccco2)c1 (stereo unspecified)	?	?	.	-111%	.	?
O=C1C(NS(=O)(=O)c2ccc(Br)cc2)=C(N2CCCCC2)C(=O)c2ccccc21	?	18µM*	?	-90%	.	?
O=C(NCCc1ccc(Cl)cc1)c1cc(-c2ccncc2)nc2ccccc12	-4%	?	i	-24%	-35%	?
CCC(CO)Nc1ccn2nc(-c3cccs3)cc2n1 (stereo unspecified)	9%	-26%	i	-3%	27%	-21%
O=C(Nc1ccccc1N1CCCC1)c1ccccc1F	-3%	-22%	i	-18%	-3%	?
CCOc1ccc2nc(SC3CC(=O)N(c4cccc(OC)c4)C3=O)sc2c1 (stereo unspecified)	8%	3.7µM*	i	31%	34%	3.3µM*
COC(=O)c1c(C)[nH]c(C(=O)OC(C)C(=O)N(C)C2CCCCC2)c1C (stereo unspecified)	-2%	16µM*	i	-3%	3%	?
CCCCCCCCCCCNC(=O)c1ccoc1C	24%	18µM*	i	-21%	-5%	21µM*
COc1cc(-c2c(OC)cccc2OC)cc2c1OCCN(C(=O)CCC(=O)c1ccc(F)cc1)C2	.	-7%	i	.	.	-90%[9.04 µM]
